From PMC5540273 (PLoS ONE, 2017)

system: T1, JNK3; settings: concentration: 1 μM, replicates: in singlicate; n = 1
T1 construct: gene MAPK10
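Further: KINOMEscan kinase panel screen.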

Compound	%Inh [%]
COc1cccc(NC(=O)Nc2ccc(C)c(-c3ccc(C(=O)Nc4ccncc4)cc3)c2)c1 [GSK1398474]	26
CS(=O)(=O)Cc1ccc(Nc2nccc(-c3c(-c4cccc(NC(=O)C5CCCCC5)c4)nn4ncccc34)n2)cc1 [GSK350559]	36
COc1ccc(Nc2nccc(-c3ccc(NC(=O)c4cc5cc(F)ccc5[nH]4)cc3)n2)cc1 [GSK1229496]	3
Cc1cccc2c(-c3ccncn3)c(-c3ccc(F)cc3)nn12 [GW515532]	74
NS(=O)(=O)c1cccc(N/C=C2\C(=O)Nc3ccc(S(=O)(=O)Cc4c(Cl)cccc4Cl)cc32)c1 [GSK398099]	7
O=C(Nc1n[nH]c2nc(-c3ccco3)c(Br)cc12)C1CCN(Cc2ccccc2)C1.O=C(O)[C@H](O)[C@@H](O)C(=O)O (stereo not drawn) [SB-742034]	13
COc1ccc(-c2coc3ccc(-c4nnc(C)o4)cc23)cc1	0
O=c1cc(N2CCOCC2)nc2n(Cc3ccccc3F)ccn12 [GSK2297428]	0
COC(=O)c1cccc(NC(=O)NC2CCN(c3ccnc(Nc4ccc(F)cc4)n3)C2)c1 (stereo not drawn) [GSK1379725]	17
Cc1c(Cn2c(C)c(C)n3c(=O)cc(N4CCOCC4)nc23)cccc1C(F)(F)F [GSK2328680]	0
CNC(=O)c1ccc(C)c(-n2c(C)cc(OCc3ccc(F)cc3F)c(Br)c2=O)c1	100
COc1ccc(Nc2nccc(N3CCC(NC(=O)c4cc5ccccc5s4)C3)n2)cc1 (stereo not drawn) [GSK1379738]	10
CC(=O)c1cccc(NC(=O)NC2CCN(c3ccnc(Nc4ccc(F)cc4)n3)C2)c1 (stereo not drawn) [GSK1379710]	22
O=C1NC(=O)C(c2ccc(Cl)cc2)=C1Nc1cccc(Cl)c1 [SB-317651]	54
Cc1ccc(NC(=O)Nc2ccccc2F)cc1-c1ccc(C(=O)Nc2ccncc2)cc1 [GSK1398477]	0
Cc1ccc(NC(=O)c2ccc(Cl)cc2)cc1-c1ccc(C(=O)Nc2ccncc2)cc1 [GSK1398467]	0
Cc1ccccc1-c1cc(-c2c[nH]nc2-c2ccccn2)ccn1 [GW680061]	32
CC[C@@H]1CO[C@H](C(=O)Nc2ccccc2)CN1c1cc(-c2ccc3c(N)n[nH]c3c2)nc(NC)n1 [GSK2376236]	0

Compound	%Inh [%]
COc1ccc(CSc2nnc(-c3ccc4ncsc4c3)o2)cc1C(F)(F)F	0
Cc1ccc(-c2nc(Nc3ccncc3)c3ccccc3n2)s1 [GSK189015]	14
Cc1ccccc1Cn1ccn2c(=O)cc(N3CCOCC3)nc12 [GSK2269905]	1
CS(=O)(=O)CCNCc1nc(-c2ccc3ncnc(Nc4ccc5c(cnn5Cc5ccccc5)c4)c3c2)cs1.Cl.Cl [GW569716]	4
Cc1nccc(-c2c(-c3ccc(F)cc3)ncn2CCCN2CCOCC2)n1.Cl [SB-282975]	43
Cn1cncc1C(=O)NC1CCN(c2ccnc(Nc3ccc(F)cc3)n2)C1 (stereo not drawn) [GSK1379717]	13
CN1c2ccc(-c3ccc(C(N)=O)cc3)cc2-c2[nH]ncc2S1(=O)=O	0
CC(C)c1cc(-c2ccc3c(N)n[nH]c3c2)nc(N)n1 [GSK2250882]	8
O=C(Nc1n[nH]c2nc(-c3cccs3)c(Br)cc12)C1CC1 [SB-735297]	9
Cc1ccc(NC(=O)Nc2ccc(Cl)cc2)cc1-c1ccc(C(=O)Nc2ccncc2)cc1 [GSK1398472]	1
Fc1ccc(-c2nn3cccc(F)c3c2-c2ccncc2)cc1 [GW475620]	97.4
CC(C)c1ccc(O)cc1Nc1ccnc2ccc(C(F)(F)F)cc12 [GW482059]	0
Fc1ccc(-c2nc3n(c2-c2ccncc2)CCS3)cc1 [GI98581]	98.7
O=C(Nc1n[nH]c2cc(-c3ccsc3)ccc12)C1CC1 [SB-732932]	30
Cc1cnc(N)c(/C=C/c2cncc(C(=O)NCCc3ccc(Cl)cc3Cl)c2)c1.Cl [GSK190937]	4
CC(=O)c1c(C)c2cnc(Nc3ccc(N4CCNCC4)cn3)nc2n(C2CCCC2)c1=O	0
COc1ccc2cc(-c3nc(-c4ccccc4C(C)C)[nH]c3-c3ccncc3)ccc2c1 [SB-660566]	44
CCc1ccc(-c2ccc3c(c2)-c2n[nH]cc2S(=O)(=O)N3C)cc1	0
